# Results filed as inconclusive are left out. Values without a mark were called inactive. The source made the active and inactive calls. Calls come from the whole dose curve; as a rule, active = well fitted inhibition curve with a large enough effect; inconclusive = small, poorly fitted or top-dose-only effect; inactive = flat fitted curve, though single readings scatter.
# Target: Calcium and integrin-binding protein 1 (Homo sapiens) (UniProt Q99828)
# Assay: Primary qHTS for Identification of Calcium Integrin Binding Protein 1 (CIB1) Competitor (AID 1508620); note: top concentration of the series differs between compounds
# Conditions: CIB1-GST / FITC-alphaIIb peptide fluorescence polarization; series mostly up to 57.7 µM; activity change, negative = inhibition: at the top concentration
# In short: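 Fluorescence polarization competition: GST-tagged CIB1 (1 uM final) preincubated with compound 15 min at room temperature, then FITC-labelled alphaIIb peptide (100 nM final) added. After 15 min at room temperature, polarization read at Ex 480/Em 540.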
# % is set by controls: 0 for no effect and ±100 for the full control effect.
# Sequence of Calcium and integrin-binding protein 1 (Homo sapiens) (Q99828 whole entry, looked up): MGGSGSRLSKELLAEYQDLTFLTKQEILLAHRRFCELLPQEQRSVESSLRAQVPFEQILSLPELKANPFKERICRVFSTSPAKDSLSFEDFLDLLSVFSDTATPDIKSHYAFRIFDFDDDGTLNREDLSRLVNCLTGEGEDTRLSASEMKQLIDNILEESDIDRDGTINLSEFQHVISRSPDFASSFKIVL
Compound,"activity change, negative = inhibition",outcome
CC(C)(C)c1cnc(CSc2cnc(NC(=O)C3CCNCC3)s2)o1,-0.419%,
CCC[C@H](NC(=O)C(C#N)=Cc1cccc(Br)n1)c1ccccc1,-8.26%,
Cc1cnc(-c2cnc(NCCNc3ccc(C#N)cn3)nc2-c2ccc(Cl)cc2Cl)[nH]1,,inactive
CCCCc1nc2cc(C=CC(=O)NO)ccc2n1CCN(CC)CC,-0.706%,
CC[C@H]1CN2CCc3cc(OC)c(OC)cc3[C@H]2C[C@@H]1C[C@@H]1NCCc2cc(OC)c(OC)cc21,-0.881%,
CC1=C(CO)C(=O)O[C@@H]([C@@H](C)[C@H]2CC[C@H]3[C@@H]4C[C@H]5O[C@]56[C@@H](O)C=CC(=O)[C@]6(C)[C@@H]4CC[C@]23C)C1,2.78%,
COc1cc(Nc2ncc(F)c(Nc3ccc4c(n3)N(COP(=O)(O)O)C(=O)C(C)(C)O4)n2)cc(OC)c1OC,,inactive
Cc1cccc(C=NNc2cc(N3CCOCC3)nc(OCCc3ccccn3)n2)c1,-0.95%,
CNC(=O)c1ccccc1Nc1nc(Nc2ccc(N3CCOCC3)cc2OC)ncc1Cl,,inactive
CC1(O)CC(c2nc(-c3ccc4ccc(-c5ccccc5)nc4c3)c3c(N)nccn23)C1 (configuration not stated),,inactive
CN1CCN(c2ccc3nc(-c4c(N)c5c(F)cccc5[nH]c4=O)[nH]c3c2)CC1,0.0456%,
C[C@@H]1CN(CC(=O)Nc2ccc3c(c2)Cc2cccc(-c4cc(=O)cc(N5CCOCC5)o4)c2S3)C[C@H](C)O1,-3.82%,
CC(=O)c1c(C)c2cnc(Nc3ccc(N4CCNCC4)cn3)nc2n(C2CCCC2)c1=O,,inactive
O=C(C=Cc1cccc(S(=O)(=O)Nc2ccccc2)c1)NO,-5.15% [at 114 µM],
CNC(=O)c1ccc(N2C(=S)N(c3cnc(C#N)c(C(F)(F)F)c3)C(=O)C23CCC3)cc1F,,inactive
CCn1nnc2c(N3CCOCC3)nc(-c3ccc(NC(=O)Nc4ccc(C(=O)N5CCN(C)CC5)cc4)cc3)nc21,,inactive
COC(=O)Nc1ccc(-c2nc(N3CCOCC3)c3cnn(C4CCN(Cc5cccnc5)CC4)c3n2)cc1,,inactive
C[C@@H](Oc1cc(-n2cnc3ccc(CN4CCN(C)CC4)cc32)sc1C(N)=O)c1ccccc1C(F)(F)F,-5.79%,
C=C1C(=CC=C2CCC[C@]3(C)[C@@H]([C@H](C)C=C[C@H](C)C(C)C)CC[C@@H]23)C[C@@H](O)C[C@@H]1O,-1.07%,
NC1(Cc2ccc(Cl)cc2)CCN(c2ncnc3[nH]ccc23)CC1,,inactive
Nc1cc(C(F)(F)F)c(-c2cc(N3CCOCC3)nc(N3CCOCC3)n2)cn1,,inactive
CCOc1ccccc1OCCNC(C)Cc1ccc(OC)c(S(N)(=O)=O)c1 (configuration not stated),,inactive

# From PubChem BioAssay (NCATS)
